Out of some 48,000 compounds screened, about 13,000 (27%) showed an effect of 50% or more. Some of the results follow.
tested on: Wolbachia pipientis; experiment: Anti-Wolbachia Cell-Based Screen; type: functional; set-up: scale not given: in the data most compounds retested in dose-response had high values; conditions: 5 µM

Point of comparison: Cc1nc2n(n1)CC(NCC(=O)NCCCOC(C)C)CC2 (stereo not drawn), “Percent Effect” value -9.274%. Against it:
- CNC(=O)NC(=O)CCSc1ccccc1C — lower, -14.48%
- CCc1noc(CN2CCCC2C(=O)OCc2ccccc2)n1 (stereo not drawn) — higher, 6.169%
- Cc1ccc(NC2CCN(C(=O)Cc3ccc(C#N)cc3)CC2)nn1 — higher, -2.358%
- COc1ccc(CC(=O)N2CCC(Nc3ccc(C)nn3)CC2)cc1 — higher, 95.7%
- Cc1ccc(CC(=O)N2CCC(Nc3ccc(C)nn3)CC2)cn1 — higher, 105.9%
- Cc1ccc(OCC(=O)NS(=O)(=O)c2cccnc2)cc1C — higher, -7.985%
- Cc1c[nH]c(C(=O)N2CCC(c3nnc(CN(C)CCO)n3C)CC2)c1 — lower, -9.354%
- CCCNC(=O)CN1CCOC(c2ccc(Br)cc2)C1 (stereo not drawn) — higher, -1.206%
- COC1CCCN(Cc2cc(O)c3cc(C)cc(C)c3n2)C1 (stereo not drawn) — higher, -4.558%
- Cc1cc(C)c2nc(CN3CC[C@@H](O)C3)cc(O)c2c1 — lower, -21.84%
- Cc1cc(C)c2nc(CN3CCCC(c4cc[nH]n4)C3)cc(O)c2c1 (stereo not drawn) — higher, 54.67%
- CN(Cc1cccnc1)[C@@H]1CN(Cc2nccn2C)[C@@H]2CCCO[C@H]12.O=C(O)C(F)(F)F.O=C(O)C(F)(F)F.O=C(O)C(F)(F)F.O=C(O)C(F)(F)F — higher, 107.5%
- CN(Cc1ccco1)[C@@H]1CN(Cc2cnn(C)c2)[C@@H]2CCCO[C@H]12.O=C(O)C(F)(F)F.O=C(O)C(F)(F)F — higher, 12.06%
- CN(Cc1ccco1)[C@@H]1CN(Cc2nccn2C)[C@@H]2CCCO[C@H]12.O=C(O)C(F)(F)F.O=C(O)C(F)(F)F.O=C(O)C(F)(F)F — higher, -0.8776%
- CN(Cc1cccnc1)[C@@H]1CN(Cc2cnn(C)c2)[C@@H]2CCCO[C@H]12.O=C(O)C(F)(F)F.O=C(O)C(F)(F)F.O=C(O)C(F)(F)F.O=C(O)C(F)(F)F — higher, 88.39%
- CCN(CC)[C@@H]1CN(Cc2nccn2C)[C@@H]2CCCO[C@H]12.O=C(O)C(F)(F)F.O=C(O)C(F)(F)F.O=C(O)C(F)(F)F — lower, -9.914%
- Cn1cc(CN2C[C@H](N3CCOCC3)[C@@H]3OCCC[C@@H]32)cn1.O=C(O)C(F)(F)F.O=C(O)C(F)(F)F — higher, 9.025%
- CCC(C)(CNC(=O)Nc1nncs1)N1CCOCC1 (stereo not drawn) — higher, -7.544%
- Cc1nc(C)n(CC2CCCN(c3ncnc4ccsc34)C2)n1 (stereo not drawn) — higher, -4.048%
- Cc1nc(C)n(CC2CCCN(c3ncnc4ccccc34)C2)n1 (stereo not drawn) — higher, 143.5%
- Cc1nc(C)n(CC2CCCN(c3ncnc4c3CCC4)C2)n1 (stereo not drawn) — lower, -12.81%
- Cc1nc(C)n(CC2CCCN(c3ccc(C#N)cn3)C2)n1 (stereo not drawn) — higher, 123%
- Cc1nc(C)n(CC2CCCN(c3ccnc(-c4ccccc4)n3)C2)n1 (stereo not drawn) — lower, -14.72%
- CC(C)(NC(=O)C1CCN(C2CCCCC2)CC1)c1nnc(N)s1 — higher, 3.743%
- c1cncc(-c2nc3c(c(NCC4(c5ccncc5)CC4)n2)CCC3)c1 — lower, -14.36%
- CCn1nc(C)cc1C(=O)N1CCOc2cc(C)ccc21 — higher, -0.2889%
- Cc1csc(CNc2cnn(C(C)C)c2)n1 — higher, 2.502%
- Cc1cn2c(CN(C)C(=O)c3cccnc3O)c(C)nc2s1 — higher, 1.222%
- Cc1nn(C)c(C)c1C1CCCN1Cc1nc(-c2cccs2)no1 (stereo not drawn) — higher, 66.61%
- Cc1nn(C)c(C)c1C1CCCN1Cc1nc(C2CC2)no1 (stereo not drawn) — higher, -2.837%
- Cc1nn(C)c(C)c1C1CCCN1Cc1nc(-c2ccccn2)no1 (stereo not drawn) — higher, 93.92%
- Cc1nc(C)n(CC2CCCN2Cc2nc(-c3cccs3)no2)n1 (stereo not drawn) — lower, -9.424%
- C1CCC(c2nnc3sc(C4CCOC4)nn23)C1 (stereo not drawn) — higher, 100.6%
- C1CCC(c2nn3c(C4CCCO4)nnc3s2)C1 (stereo not drawn) — higher, 94.06%
- C1CCC(c2nnc3sc(C4CCCO4)nn23)C1 (stereo not drawn) — higher, 107.8%
- CCn1cc(N2Cc3nc(N4CCN(C)CC4)ncc3C2=O)cn1 — higher, -2.562%
- CC(=O)N1CC[C@H]2CC(=O)N(CCc3c[nH]cn3)CC[C@H]2C1 — higher, 10.36%
- Cc1oc(C(=O)O)cc1S(=O)(=O)Nc1cccc(Cl)c1F — higher, 105.9%
- Cc1oc(C(=O)O)cc1S(=O)(=O)Nc1cccc(-c2nccs2)c1 — higher, 2.887%
- Cc1oc(C(=O)O)cc1S(=O)(=O)Nc1cc(Br)ccc1F — higher, 94.97%
- Cc1oc(C(=O)O)cc1S(=O)(=O)Nc1ccc(Cl)c(F)c1 — higher, -4.199%
- Cc1cccc(NS(=O)(=O)c2cc(C(=O)O)oc2C)c1Cl — higher, -7.287%
- O=C(O)c1ccc(S(=O)(=O)Nc2ccccc2CC(F)(F)F)c(F)c1 — higher, -4.395%
- Cc1oc(C(=O)O)cc1S(=O)(=O)Nc1ccc(Cl)cc1F — higher, 103.2%
- CN(C)C(=O)CNS(=O)(=O)c1cc(Br)ccc1F — higher, 0.0286%
- Cc1oc(C(=O)O)cc1S(=O)(=O)Nc1ccccc1F — higher, 96.87%
- Cc1oc(C(=O)O)cc1S(=O)(=O)Nc1cc(Cl)ccc1F — higher, 4.903%
- Cc1ccc([C@H]2CN(C(C)C)C[C@@H]2NS(=O)(=O)N2CCOCC2)o1 — lower, -9.511%
- O=C(O)C(F)(F)F.O=C(c1ccncc1)N1CC[C@H]2[C@H]1CCN2S(=O)(=O)C1CC1 — higher, -0.5443%
- CCn1ccnc1CNCC1CCN(CC(O)c2ccccc2)CC1 (stereo not drawn) — higher, -5.873%
- Cc1cc(CN2CCC3(CC2)CC(C(=O)O)N(C(=O)C2CC2)C3)oc1C (stereo not drawn) — lower, -10.16%
- O=C(c1cc(Cl)c2c(c1)OCO2)N1CCN(c2ccccn2)CC1 — lower, -15.08%
- Cc1cccc(NS(=O)(=O)c2cc(C(=O)O)oc2C)c1 — higher, -4.62%
- Cc1ccc(F)c(NS(=O)(=O)c2cc(C(=O)O)oc2C)c1 — higher, 98.71%
- Cc1oc(C(=O)O)cc1S(=O)(=O)Nc1cc(F)ccc1F — higher, 110.8%
- O=C(O)CSc1nnc(-c2cn[nH]c2)n1-c1ccccc1Cl — lower, -15.15%
- O=C(CS(=O)(=O)c1cccc[n+]1[O-])NC1CCCc2ccccc21 (stereo not drawn) — higher, 4.468%
- CN(Cc1cccnc1)C[C@H]1OC[C@@H]2CCN(C(=O)C3CC3)C[C@@H]21.O=C(O)C(F)(F)F.O=C(O)C(F)(F)F — lower, -29.83%
- Cc1ccnc2c1NC(=O)CN2C(=O)CCc1cccs1 — higher, 21.37%
- O=C(CO[C@@H]1CC[C@H]2[C@H]1OCCN2Cc1ccccn1)N1CCCC1.O=C(O)C(F)(F)F.O=C(O)C(F)(F)F — higher, -4.207%
- Fc1ccc(CN2CCO[C@H]3[C@H](OCc4ccncc4)CC[C@@H]32)cc1.O=C(O)C(F)(F)F.O=C(O)C(F)(F)F — higher, 140.9%
- COc1ccc(CN2CCO[C@H]3[C@H](Oc4ccccn4)CC[C@@H]32)cc1.O=C(O)C(F)(F)F.O=C(O)C(F)(F)F — higher, -1.108%
- Cc1cccc(CN2CCO[C@@H]3CC(COc4ccccn4)C[C@H]32)n1.O=C(O)C(F)(F)F.O=C(O)C(F)(F)F (stereo partly drawn) — higher, 94.81%
- Cc1cccc(CO[C@@H]2CC[C@H]3[C@H]2OCCN3Cc2cc(C)on2)n1.O=C(O)C(F)(F)F.O=C(O)C(F)(F)F — higher, -3.201%
- Cc1cccc(CN2CCO[C@H]3[C@@H](OCc4ccncc4)CC[C@@H]32)n1.O=C(O)C(F)(F)F.O=C(O)C(F)(F)F.O=C(O)C(F)(F)F — higher, 103.5%
- Cc1nnc(N2C[C@H](OCc3ccncc3)[C@H]3OCCC[C@H]32)s1.O=C(O)C(F)(F)F.O=C(O)C(F)(F)F — higher, -4.606%
- COc1ccc(CN2CCO[C@H]3[C@H](OCc4ccncc4)CC[C@@H]32)cc1.O=C(O)C(F)(F)F.O=C(O)C(F)(F)F — higher, 132.4%
- Cc1cccc(CN2Cc3[nH]nc(COCC4CC4)c3C2)n1.O=C(O)C(F)(F)F — higher, -6.126%
- Fc1ccccc1CN1C[C@@H](OCc2ccncc2)[C@H]2OCCC[C@H]21.O=C(O)C(F)(F)F.O=C(O)C(F)(F)F — higher, 11.15%
- COc1cc(CNCCn2cccn2)c2c(c1)CC(C)O2 (stereo not drawn) — higher, -3.376%
- CC(=O)Nn1c(C)cc(CN2CCC(c3ccncc3)CC2)c1C — higher, -4.141%
- CC(c1cccnc1)N(C)Cc1csc(-c2ccccn2)n1 (stereo not drawn) — higher, 4.015%
- N#Cc1ccccc1CN1CCC2(CC1)CC(c1ccccc1)C(=O)N2 (stereo not drawn) — higher, 15.31%
- Cc1nc(CNC(=O)CCN2CCN(c3ccccc3)CC2)oc1C — higher, 0.8962%
- COc1c(CNCC(O)c2ccccc2)c(C(C)C)nn1C (stereo not drawn) — higher, 92.93%
- COc1c(CNCc2ccc(N(C)C)nc2)c(C(C)C)nn1C — higher, -3.12%
- COc1c(CNCC(O)c2ccccc2F)c(C(C)C)nn1C (stereo not drawn) — higher, 91.26%
- COc1c(CNCC(c2cccc(F)c2)N(C)C)c(C(C)C)nn1C (stereo not drawn) — higher, 10%
- COc1c(CNCC(O)c2ccc(C)cc2)c(C(C)C)nn1C (stereo not drawn) — higher, 85.73%
- COc1ncccc1CNCc1c(C(C)C)nn(C)c1OC — higher, 1.463%
- COc1ccccc1C(O)CNCc1c(C(C)C)nn(C)c1N(C)C (stereo not drawn) — higher, 2.712%
- CC(C)c1nn(C)c(N(C)C)c1CNCC(O)c1ccccc1F (stereo not drawn) — higher, -5.015%
- Cc1nn(C)c(N(C)C)c1CNCc1cccc(Cl)c1 — higher, 10.47%
- COc1c(CNCc2ccc(CN(C)C)cc2)c(C(C)C)nn1C — higher, -2.323%
- Cc1nn(C)c(N(C)C)c1CNCC(O)c1ccccc1F (stereo not drawn) — higher, 78.77%
- Cc1cccc(C(=O)N2CCSCC2)c1NC(=O)c1ccsc1 — higher, 1.507%
- O=C(c1cc(=O)[nH]c(=O)[nH]1)N1CCCCC1c1nc2cc(F)ccc2[nH]1 (stereo not drawn) — higher, -7.879%

From ChEMBL document CHEMBL3988442, “University of Dundee, Small-Polar-MMV Screening Library” (2021)
